# From ChEMBL document CHEMBL3988442, “University of Dundee, Small-Polar-MMV Screening Library” (2021)
# Tests used:
# [1] = target: T1, Aspartate--tRNA(Asp/Asn) ligase (Mycobacterium tuberculosis (strain ATCC 25618 / H37Rv)) (UniProt P9WFW3); test: Assay for Asp RNA synthetase-1 from Mycobacterium tuberculosis; assay type: functional; parameters: scale not given: direction of the effect not stated beside the values; details: 30 µM; further: in the data most compounds retested in dose-response had high values
# T1 sequence (whole entry): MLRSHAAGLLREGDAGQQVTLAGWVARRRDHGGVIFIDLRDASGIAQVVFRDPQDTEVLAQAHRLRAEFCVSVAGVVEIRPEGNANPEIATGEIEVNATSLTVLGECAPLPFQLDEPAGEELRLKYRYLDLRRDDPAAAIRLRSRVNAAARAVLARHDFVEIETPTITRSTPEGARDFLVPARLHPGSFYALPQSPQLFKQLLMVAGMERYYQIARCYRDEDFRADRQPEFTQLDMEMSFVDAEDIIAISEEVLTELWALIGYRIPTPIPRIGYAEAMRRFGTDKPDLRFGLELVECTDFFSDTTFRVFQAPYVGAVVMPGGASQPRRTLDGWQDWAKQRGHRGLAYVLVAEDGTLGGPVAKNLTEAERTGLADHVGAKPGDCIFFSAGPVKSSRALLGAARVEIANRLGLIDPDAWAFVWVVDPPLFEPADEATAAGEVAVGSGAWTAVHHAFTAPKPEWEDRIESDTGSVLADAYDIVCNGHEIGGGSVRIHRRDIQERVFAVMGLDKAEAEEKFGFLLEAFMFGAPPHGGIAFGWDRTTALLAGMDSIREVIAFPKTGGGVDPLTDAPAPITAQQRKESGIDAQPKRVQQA
# [2] = target: Shiga toxin 2 (Escherichia coli O157:H7) (UniProt P09385+P09386); test: E. coli 0.157:H7 Shiga Toxin SOP - stx2 screening assay; assay type: functional; parameters: scale not given: direction of the effect not stated beside the values; details: 30 µM
SMILES,Percent Effect [1] [%],Percent Effect [2] [%]
Cc1nc(CN2CCC(N(C)Cc3noc(C4CC4)n3)C2)oc1C (stereo unspecified),1.48,-11
COc1cccc(N2CCN(CCC(=O)NC3CCCC3)CC2)c1,1.95,-41.4
OCc1ccc(Cl)c(NCc2cccnc2)c1,1.83,-19.3
